Laboratory results: the supplement of paper PMC10849652
The full data set covers some 8,800 targets. This sample favours those with a hit. About 0.5% of all pairs of compound and target were hits.

Tests used:
Assay in all cases: log2 fold change, soluble protein after heating vs DMSO (PISA); higher = thermal stabilisation; K562 lysate, 10 uM; active = over 0.2 and 3.5 SD of the protein, either way, in both replicates (recomputed)
ibrutinib = compound: C=CC(=O)N1CCC[C@@H](n2nc(-c3ccc(Oc4ccccc4)cc3)c3c(N)ncnc32)C1 [ibrutinib]
Outline: (§1)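 Following dounce homogenisation of K562 pellets in PBS pH 7.4 with 1 mM MgCl2, crude extract at 1 mg/mL protein was incubated for 30 min with 10 μM compound. Aliquots were then heated for 3 min over 48°C-58°C and pooled, NP-40 was added to 0.5% at 4°C, and soluble protein was recovered as the supernatant at 21,000xg for 90 min. Channel-sum-equalised TMTpro 16plex LC-MS/MS quantified this protein. Each value, from duplicates, is a log-two fold change in thermal stability relative to solvent controls.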

[1] = compound: CC(=O)c1cnc2ccc(-c3cc(Cl)c(O)c(Cl)c3)nc2c1N[C@H]1CC[C@H](CN(C)C)CC1
Outline: as §1

ralimetinib = compound: CC(C)(C)Cn1c(N)nc2ccc(-c3[nH]c(C(C)(C)C)nc3-c3ccc(F)cc3)nc21 [ralimetinib]
Outline: as §1

[2] = compound: CC(C)(O)CC(=O)NCCn1ccc2ncnc(Nc3ccc(Oc4cccc(C(F)(F)F)c4)c(Cl)c3)c21
Outline: as §1

[3] = compound: CC(C)C1=C2N=C(C=C(N2N=C1)NCC3=CC=CC=C3)NCCCCCCN
Outline: as §1

[4] = compound: CC1=C(C(CC(=O)N1)C2=CC=C(C=C2)C(F)(F)F)C(=O)NC3=C(C=C4C(=C3)C=NN4)F
Outline: as §1

[5] = compound: CC1=C(C2=C(C=C1)C(=O)C3=CC=CC=C3N2CCCN)C
Outline: as §1

[6] = compound: CC1=C(C=C(C=C1)NC(=O)C2=CC(=CC=C2)C(C)(C)C#N)NC3=CC4=C(C=C3)N=CN(C4=O)C
Outline: as §1

[7] = compound: CC1=C(C=C(C=C1)NC(=O)C2=CC(=CC=C2)N(C)C)NC(=O)C3=CC=C(C=C3)O
Outline: as §1

[8] = compound: CC1=CC=C(C=C1)SC2=C3C=C(SC3=CN=C2)C(=O)N
Outline: as §1

vemurafenib = compound: CCCS(=O)(=O)Nc1ccc(F)c(C(=O)c2c[nH]c3ncc(-c4ccc(Cl)cc4)cc23)c1F [vemurafenib]
Outline: as §1

[9] = compound: CCCS(=O)(=O)Nc1ccc(F)c(C(=O)c2c[nH]c3ncc(Cl)cc23)c1F
Outline: as §1

barasertib = compound: CCN(CCCOc1ccc2c(Nc3cc(CC(=O)Nc4cccc(F)c4)[nH]n3)ncnc2c1)CCOP(=O)(O)O [barasertib]
Outline: as §1

[10] = compound: CC[C@@H]1C(=O)N(C)c2cnc(Nc3ccc(C(=O)NC4CCN(C)CC4)cc3OC)nc2N1C1CCCC1
Outline: as §1

volasertib = compound: CC[C@@H]1C(=O)N(C)c2cnc(Nc3ccc(C(=O)N[C@H]4CC[C@H](N5CCN(CC6CC6)CC5)CC4)cc3OC)nc2N1C(C)C [volasertib]
Outline: as §1

[11] = compound: CCn1c(C(=O)N(C2CC2)C2CC2)cc2c3c(ncn3C)c(Nc3cc(C)n(C)n3)nc21
Outline: as §1

[12] = compound: CCn1cc(-c2ccnc3[nH]c(-c4cccc(CN(C)C)c4)cc23)c(-c2ccc(NC(=O)N(C)C)cc2)n1
Outline: as §1

[13] = compound: CN1CCC(CNc2ccc3ncc(-c4cccc(OC(F)(F)F)c4)n3n2)CC1
Outline: as §1

saracatinib = compound: CN1CCN(CCOc2cc(OC3CCOCC3)c3c(Nc4c(Cl)ccc5c4OCO5)ncnc3c2)CC1 [saracatinib]
Outline: as §1

sotrastaurin = compound: CN1CCN(c2nc(C3=C(c4c[nH]c5ccccc45)C(=O)NC3=O)c3ccccc3n2)CC1 [sotrastaurin]
Outline: as §1

Measured: log2 fold change

TADA3 (UniProt O75528)
UniProt O75528, sequence (O75528 whole entry, looked up): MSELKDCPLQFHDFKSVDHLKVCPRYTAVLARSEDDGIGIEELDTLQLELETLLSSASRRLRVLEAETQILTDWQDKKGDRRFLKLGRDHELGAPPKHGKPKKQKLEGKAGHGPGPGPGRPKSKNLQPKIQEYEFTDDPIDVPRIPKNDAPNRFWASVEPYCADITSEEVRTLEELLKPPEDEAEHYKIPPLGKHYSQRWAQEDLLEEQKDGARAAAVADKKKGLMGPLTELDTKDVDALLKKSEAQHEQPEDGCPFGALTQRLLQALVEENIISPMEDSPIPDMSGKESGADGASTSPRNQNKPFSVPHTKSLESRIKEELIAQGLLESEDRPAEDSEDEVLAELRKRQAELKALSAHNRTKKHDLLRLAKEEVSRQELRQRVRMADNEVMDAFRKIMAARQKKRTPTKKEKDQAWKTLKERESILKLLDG
inactive: ibrutinib 0.032 | [1] 0 | ralimetinib -0.013 | [2] -0.022 | [3] 0.018 | [4] -0.003 | [5] -0.005 | [6] 0.054 | [7] 0.024 | [8] -0.011 | vemurafenib -0.007 | [9] 0.004 | barasertib 0.002 | [10] 0.008 | volasertib -0.006 | [11] -0.022 | [12] -0.122 | [13] 0.006 | saracatinib -0.017 | sotrastaurin -0.012

TARBP2 (UniProt Q15633)
UniProt Q15633, sequence (Q15633 whole entry, looked up): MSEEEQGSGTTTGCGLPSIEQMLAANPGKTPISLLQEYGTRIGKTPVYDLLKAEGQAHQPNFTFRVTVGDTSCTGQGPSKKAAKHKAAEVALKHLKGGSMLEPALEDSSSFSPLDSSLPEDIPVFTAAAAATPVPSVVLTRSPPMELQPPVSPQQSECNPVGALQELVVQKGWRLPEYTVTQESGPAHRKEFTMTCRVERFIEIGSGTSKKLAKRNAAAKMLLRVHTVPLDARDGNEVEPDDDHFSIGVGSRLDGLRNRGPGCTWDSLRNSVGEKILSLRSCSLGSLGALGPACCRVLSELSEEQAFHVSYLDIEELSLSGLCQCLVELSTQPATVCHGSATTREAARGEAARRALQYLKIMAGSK
inactive: ibrutinib -0.013 | [1] 0 | ralimetinib -0.025 | [2] -0.042 | [3] 0.013 | [4] 0.074 | [5] -0.002 | [6] 0.029 | [7] 0.062 | [8] -0.015 | vemurafenib -0.035 | [9] 0.092 | barasertib 0.093 | [10] -0.145 | volasertib -0.034 | [11] -0.016 | [12] -0.02 | [13] -0.093 | saracatinib 0.035 | sotrastaurin -0.006

SPNS1 (UniProt Q9H2V7)
UniProt Q9H2V7, sequence (Q9H2V7 whole entry, looked up): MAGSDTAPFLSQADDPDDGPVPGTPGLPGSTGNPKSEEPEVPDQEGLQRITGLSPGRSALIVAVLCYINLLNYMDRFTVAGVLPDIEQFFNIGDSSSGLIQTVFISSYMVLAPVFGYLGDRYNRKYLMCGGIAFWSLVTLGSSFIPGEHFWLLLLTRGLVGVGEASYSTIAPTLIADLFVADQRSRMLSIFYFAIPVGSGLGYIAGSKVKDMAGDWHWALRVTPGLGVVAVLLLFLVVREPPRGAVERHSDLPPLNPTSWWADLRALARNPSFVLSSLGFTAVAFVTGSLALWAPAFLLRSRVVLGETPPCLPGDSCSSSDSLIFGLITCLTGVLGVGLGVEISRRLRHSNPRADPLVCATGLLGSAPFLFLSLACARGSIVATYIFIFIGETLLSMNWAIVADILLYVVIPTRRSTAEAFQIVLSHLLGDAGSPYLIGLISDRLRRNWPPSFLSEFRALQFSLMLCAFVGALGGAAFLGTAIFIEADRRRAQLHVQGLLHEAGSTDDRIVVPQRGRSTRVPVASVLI
inactive: ibrutinib 0.02 | [1] -0.001 | ralimetinib 0.005 | [2] -0.009 | [3] 0.007 | [4] -0.009 | [5] -0.007 | [6] 0.047 | [7] -0.029 | [8] 0.012 | vemurafenib 0 | [9] 0.036 | barasertib -0.004 | [10] 0.154 | volasertib -0.004 | [11] -0.097 | [12] -0.014 | [13] 0.064 | saracatinib -0.006 | sotrastaurin 0.02

SRP54 (UniProt P61011)
UniProt P61011, sequence (P61011 whole entry, looked up): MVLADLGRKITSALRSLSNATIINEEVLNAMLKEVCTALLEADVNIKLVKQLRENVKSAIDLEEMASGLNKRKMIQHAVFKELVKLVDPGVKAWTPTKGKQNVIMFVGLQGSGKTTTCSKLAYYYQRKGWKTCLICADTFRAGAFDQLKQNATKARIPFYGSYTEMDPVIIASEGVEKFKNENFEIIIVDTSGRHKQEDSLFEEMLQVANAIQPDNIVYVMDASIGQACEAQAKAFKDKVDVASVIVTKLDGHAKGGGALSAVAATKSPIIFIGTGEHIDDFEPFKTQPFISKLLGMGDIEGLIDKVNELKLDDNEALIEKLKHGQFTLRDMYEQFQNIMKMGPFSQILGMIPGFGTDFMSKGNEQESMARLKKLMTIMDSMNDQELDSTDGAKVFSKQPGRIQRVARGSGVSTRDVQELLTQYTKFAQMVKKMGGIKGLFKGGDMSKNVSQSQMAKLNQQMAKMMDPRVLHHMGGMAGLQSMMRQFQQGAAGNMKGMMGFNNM
inactive: ibrutinib -0.039 | [1] -0.023 | ralimetinib 0.031 | [2] 0.015 | [3] 0.036 | [4] 0.034 | [5] -0.069 | [6] -0.021 | [7] 0.007 | [8] -0.009 | vemurafenib 0.02 | [9] -0.024 | barasertib 0 | [10] 0.068 | volasertib -0.024 | [11] 0.017 | [12] -0.059 | [13] 0.006 | saracatinib 0.043 | sotrastaurin 0.028

SLC7A5 (UniProt Q01650)
active: [12] -0.312
inactive: ibrutinib -0.011 | [1] -0.01 | ralimetinib 0.018 | [2] -0.042 | [3] 0.036 | [4] -0.031 | [5] -0.003 | [6] 0.075 | [7] -0.043 | [8] 0 | vemurafenib -0.027 | [9] -0.017 | barasertib -0.038 | [10] -0.031 | volasertib 0.06 | [11] -0.001 | [13] 0.183 | saracatinib 0.056 | sotrastaurin 0.046

SPATA5 (UniProt Q8NB90)
UniProt Q8NB90, sequence (Q8NB90 whole entry, looked up): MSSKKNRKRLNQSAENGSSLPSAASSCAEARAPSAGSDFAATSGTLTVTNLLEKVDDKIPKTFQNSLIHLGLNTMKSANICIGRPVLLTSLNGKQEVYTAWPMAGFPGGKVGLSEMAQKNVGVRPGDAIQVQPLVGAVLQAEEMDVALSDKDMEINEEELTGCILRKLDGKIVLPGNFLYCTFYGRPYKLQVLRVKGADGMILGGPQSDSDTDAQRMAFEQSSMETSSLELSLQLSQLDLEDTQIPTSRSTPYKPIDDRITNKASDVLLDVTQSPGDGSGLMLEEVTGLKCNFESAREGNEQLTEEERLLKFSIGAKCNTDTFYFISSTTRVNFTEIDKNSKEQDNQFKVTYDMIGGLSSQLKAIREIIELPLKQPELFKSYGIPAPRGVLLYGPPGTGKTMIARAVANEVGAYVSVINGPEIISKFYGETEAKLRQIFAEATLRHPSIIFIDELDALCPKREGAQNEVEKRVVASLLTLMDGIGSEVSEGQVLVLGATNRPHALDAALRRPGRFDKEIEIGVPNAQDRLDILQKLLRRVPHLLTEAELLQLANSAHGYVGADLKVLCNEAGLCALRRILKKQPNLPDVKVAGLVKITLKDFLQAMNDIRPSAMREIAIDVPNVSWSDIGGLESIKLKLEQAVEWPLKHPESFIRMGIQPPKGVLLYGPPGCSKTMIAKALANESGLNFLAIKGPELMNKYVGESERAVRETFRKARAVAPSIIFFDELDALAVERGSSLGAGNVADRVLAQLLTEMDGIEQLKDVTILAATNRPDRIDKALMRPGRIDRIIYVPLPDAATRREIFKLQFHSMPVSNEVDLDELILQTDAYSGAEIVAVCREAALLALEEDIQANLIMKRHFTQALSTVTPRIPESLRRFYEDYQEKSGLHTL
inactive: ibrutinib 0.013 | [1] -0.002 | ralimetinib 0.047 | [2] 0.025 | [3] 0.02 | [4] -0.009 | [5] 0.009 | [6] 0.002 | [7] 0.042 | [8] 0.012 | vemurafenib 0.015 | [9] 0.005 | barasertib 0.02 | [10] -0.021 | volasertib -0.068 | [11] 0.011 | [12] -0.024 | [13] -0.052 | saracatinib -0.001 | sotrastaurin 0.007

SMARCAD1 isoform 2 (UniProt Q9H4L7)
inactive: ibrutinib 0.006 | [1] -0.021 | ralimetinib 0.022 | [2] -0.016 | [3] 0.007 | [4] 0.008 | [5] 0.012 | [6] 0.021 | [7] 0.014 | [8] -0.022 | vemurafenib 0.014 | [9] 0.034 | barasertib 0.021 | [10] -0.039 | volasertib -0.048 | [11] 0.017 | [12] -0.005 | [13] -0.057 | saracatinib 0.008 | sotrastaurin 0.002

SNCA (UniProt P37840)
inactive: ibrutinib 0.102 | [1] -0.148 | ralimetinib 0.028 | [2] 0.02 | [3] 0.013 | [4] 0.036 | [5] -0.068 | [6] -0.042 | [7] -0.059 | [8] 0.028 | vemurafenib 0.042 | [9] -0.039 | barasertib -0.027 | [10] 0.08 | volasertib 0.072 | [11] -0.022 | [12] -0.109 | [13] 0.287 | saracatinib -0.035 | sotrastaurin 0.068

SLC25A38 (UniProt Q96DW6)
UniProt Q96DW6, sequence (Q96DW6 whole entry, looked up): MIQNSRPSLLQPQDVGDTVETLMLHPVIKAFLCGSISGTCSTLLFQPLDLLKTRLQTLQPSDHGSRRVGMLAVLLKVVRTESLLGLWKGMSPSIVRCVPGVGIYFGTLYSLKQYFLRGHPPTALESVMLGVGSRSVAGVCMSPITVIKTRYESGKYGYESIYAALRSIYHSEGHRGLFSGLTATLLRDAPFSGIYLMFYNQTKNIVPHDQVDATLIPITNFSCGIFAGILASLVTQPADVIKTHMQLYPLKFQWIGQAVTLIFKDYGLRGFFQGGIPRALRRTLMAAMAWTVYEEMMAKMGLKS
inactive: ibrutinib 0.061 | [1] -0.108 | ralimetinib -0.074 | [2] -0.003 | [3] -0.114 | [4] -0.153 | [5] -0.437 | [6] 0.002 | [7] 0.115 | [8] 0.04 | vemurafenib 0.037 | [9] 0.013 | barasertib -0.005 | [10] 0.209 | volasertib 0.012 | [11] 0.015 | [12] -0.055 | [13] 0.067 | saracatinib -0.127 | sotrastaurin 0.07

SLC26A6 (UniProt Q9BXS9)
UniProt Q9BXS9, sequence (Q9BXS9 whole entry, looked up): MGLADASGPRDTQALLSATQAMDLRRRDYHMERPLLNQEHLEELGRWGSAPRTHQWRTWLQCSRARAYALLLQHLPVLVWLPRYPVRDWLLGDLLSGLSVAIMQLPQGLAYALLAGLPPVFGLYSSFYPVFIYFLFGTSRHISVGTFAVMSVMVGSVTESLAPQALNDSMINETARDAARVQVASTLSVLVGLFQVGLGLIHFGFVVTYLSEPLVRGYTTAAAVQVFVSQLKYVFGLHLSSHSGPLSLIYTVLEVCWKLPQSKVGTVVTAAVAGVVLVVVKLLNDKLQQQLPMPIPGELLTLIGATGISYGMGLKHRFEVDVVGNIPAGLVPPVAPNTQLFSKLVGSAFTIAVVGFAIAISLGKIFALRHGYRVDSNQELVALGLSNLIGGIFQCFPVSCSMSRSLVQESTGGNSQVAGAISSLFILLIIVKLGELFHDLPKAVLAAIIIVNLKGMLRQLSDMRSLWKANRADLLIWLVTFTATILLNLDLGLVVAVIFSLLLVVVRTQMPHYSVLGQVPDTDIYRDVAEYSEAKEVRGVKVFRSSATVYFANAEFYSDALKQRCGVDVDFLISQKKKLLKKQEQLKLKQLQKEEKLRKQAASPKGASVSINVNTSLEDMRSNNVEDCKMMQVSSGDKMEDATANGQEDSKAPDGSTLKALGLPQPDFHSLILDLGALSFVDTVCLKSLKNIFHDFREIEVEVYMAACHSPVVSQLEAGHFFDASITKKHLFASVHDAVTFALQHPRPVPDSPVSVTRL
active: barasertib 0.421
inactive: ibrutinib -0.242 | [1] 0.018 | ralimetinib 0.019 | [2] -0.056 | [3] -0.05 | [4] -0.157 | [5] -0.022 | [6] 0.017 | [7] 0.033 | [8] -0.056 | vemurafenib 0.106 | [9] 0.086 | [10] 0.055 | volasertib 0.008 | [11] 0.017 | [12] -0.095 | [13] 0.036 | saracatinib -0.126 | sotrastaurin 0.005

TAF9 (UniProt Q16594)
UniProt Q16594, sequence (Q16594 whole entry, looked up): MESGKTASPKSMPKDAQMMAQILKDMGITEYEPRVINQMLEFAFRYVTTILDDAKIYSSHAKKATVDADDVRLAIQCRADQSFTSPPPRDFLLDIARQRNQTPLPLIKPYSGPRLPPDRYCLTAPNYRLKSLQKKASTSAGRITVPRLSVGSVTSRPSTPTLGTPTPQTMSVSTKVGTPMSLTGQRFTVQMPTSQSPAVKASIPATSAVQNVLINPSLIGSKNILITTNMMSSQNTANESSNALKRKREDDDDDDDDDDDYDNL
inactive: ibrutinib -0.028 | [1] 0.044 | ralimetinib 0.033 | [2] -0.057 | [3] 0.032 | [4] 0.015 | [5] 0.019 | [6] 0.027 | [7] 0.101 | [8] -0.023 | vemurafenib -0.028 | [9] -0.092 | barasertib -0.001 | [10] -0.031 | volasertib 0.063 | [11] 0.002 | [13] -0.006 | saracatinib 0.056 | sotrastaurin -0.001
active: [12] 0.238

SPATS2 (UniProt Q86XZ4)
inactive: ibrutinib -0.06 | [1] -0.069 | ralimetinib -0.018 | [2] 0.03 | [3] 0.111 | [4] 0.077 | [5] -0.061 | [6] -0.007 | [7] -0.046 | [8] -0.001 | vemurafenib -0.013 | [9] 0.032 | barasertib 0.071 | [10] -0.175 | volasertib -0.041 | [11] 0.128 | [12] 0.144 | [13] 0.038 | saracatinib -0.12 | sotrastaurin 0.031

SLC25A17 (UniProt O43808)
inactive: ibrutinib -0.007 | [1] -0.043 | ralimetinib 0.047 | [2] -0.019 | [3] 0.037 | [4] 0.001 | [5] 0.029 | [6] 0.03 | [7] -0.01 | [8] 0.044 | vemurafenib -0.035 | [9] -0.031 | barasertib 0.02 | [10] 0.066 | volasertib 0.04 | [11] -0.043 | [12] -0.119 | [13] 0.103 | saracatinib 0.041 | sotrastaurin 0.015

SLC25A32 (UniProt Q9H2D1)
UniProt Q9H2D1, sequence (Q9H2D1 whole entry, looked up): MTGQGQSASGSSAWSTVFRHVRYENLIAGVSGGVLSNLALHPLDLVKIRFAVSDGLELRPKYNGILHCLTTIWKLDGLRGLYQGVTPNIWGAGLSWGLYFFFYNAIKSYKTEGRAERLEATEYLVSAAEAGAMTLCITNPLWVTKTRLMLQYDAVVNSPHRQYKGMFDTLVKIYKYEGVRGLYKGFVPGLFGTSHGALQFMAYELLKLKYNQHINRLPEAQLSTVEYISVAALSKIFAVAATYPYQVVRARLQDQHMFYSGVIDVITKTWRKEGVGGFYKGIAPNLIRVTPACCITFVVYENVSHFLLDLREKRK
inactive: ibrutinib 0.029 | [1] 0.005 | ralimetinib 0.006 | [2] -0.017 | [3] -0.017 | [4] -0.03 | [5] -0.031 | [6] 0.048 | [7] -0.021 | [8] -0.007 | vemurafenib 0.053 | [9] 0.01 | barasertib -0.012 | [10] -0.013 | volasertib 0.002 | [11] -0.045 | [12] -0.129 | [13] 0.054 | saracatinib 0.029 | sotrastaurin 0.007

SMAP2 (UniProt Q8WU79)
active: [6] -0.286
inactive: ibrutinib -0.008 | [1] -0.008 | ralimetinib -0.015 | [2] -0.01 | [3] 0.024 | [4] 0.034 | [5] 0.019 | [7] -0.015 | [8] 0.002 | vemurafenib -0.043 | [9] 0.011 | barasertib 0.013 | [10] 0.047 | volasertib -0.02 | [11] 0.012 | [12] 0.043 | [13] -0.001 | saracatinib 0.044 | sotrastaurin -0.027

SNW1 (UniProt Q13573)
UniProt Q13573, sequence (Q13573 whole entry, looked up): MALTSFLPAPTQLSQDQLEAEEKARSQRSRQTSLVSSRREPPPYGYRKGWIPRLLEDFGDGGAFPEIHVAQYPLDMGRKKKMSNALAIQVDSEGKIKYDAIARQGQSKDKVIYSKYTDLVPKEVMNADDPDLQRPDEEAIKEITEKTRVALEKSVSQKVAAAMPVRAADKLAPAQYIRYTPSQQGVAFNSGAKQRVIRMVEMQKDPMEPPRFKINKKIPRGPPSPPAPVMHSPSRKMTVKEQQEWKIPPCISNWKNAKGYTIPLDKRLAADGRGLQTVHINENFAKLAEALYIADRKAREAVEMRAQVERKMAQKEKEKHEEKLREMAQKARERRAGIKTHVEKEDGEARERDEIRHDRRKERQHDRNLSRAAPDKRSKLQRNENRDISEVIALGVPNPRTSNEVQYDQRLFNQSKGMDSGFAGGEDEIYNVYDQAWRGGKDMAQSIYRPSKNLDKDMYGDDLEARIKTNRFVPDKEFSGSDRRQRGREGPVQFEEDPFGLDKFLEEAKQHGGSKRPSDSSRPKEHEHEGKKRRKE
inactive: ibrutinib 0.01 | [1] 0.001 | ralimetinib -0.005 | [2] -0.007 | [3] 0.014 | [4] 0.007 | [5] -0.045 | [6] 0.016 | [7] -0.004 | [8] 0.015 | vemurafenib 0.019 | [9] 0.01 | barasertib -0.019 | [10] 0.07 | volasertib -0.021 | [11] 0 | [12] 0.191 | [13] -0.037 | saracatinib 0.016 | sotrastaurin -0.037
